Measured values from PubChem BioAssay (NCATS).
Results filed as inconclusive are left out. Entries that show only a call come without a potency. The source made the active and inactive calls. Calls come from the whole dose curve; as a rule, active = well fitted inhibition curve with a large enough effect; inconclusive = small, poorly fitted or top-dose-only effect; inactive = no such curve, though single readings can be large or run the other way.

test: NS1 protein of Zika virus - qHTS assay to identify small molecule inhibitors in human HEK 293 cells (AID 1347053); conditions: HEK293 ZIKV MR766 infection, NS1 TR-FRET, 24 h; series mostly up to 46.1 µM; note: nearly all actives have a fitted effect of over 55% in size
Outline: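 HEK 293 cells pretreated with compound for 1 h, then infected with ZIKV MR766 (MOI 0.5) for 24 h at 37 C. NS1 detected by TR-FRET with two anti-NS1 antibodies; normalized to uninfected (0%) and infected (100%) wells.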
Potency is the fitted concentration of half-maximal effect.

Q: For `COc1ccc(N(C(=O)Oc2c(C)cccc2C)c2ccnc(Nc3ccc(N4CCN(C)CC4)cc3)n2)c(OC)c1`, which Potency is on record?
A: The Potency was “inactive”.

Q: For `O=C(Nc1ccncc1)C(=O)c1cn(Cc2ccc(Cl)cc2)c2ccccc12`, which Potency is on record?
A: The Potency was 0.0093 µM (active).

Q: With `CC[N+]1(CCOC(=O)C(O)(c2ccccc2)c2ccccc2)CCCCC1` as the compound, how does the Potency read?
A: Its Potency is “inactive”.

Q: With `CCOC(=O)Nc1ccc(NCc2ccc(F)cc2)cc1N` as the compound, how does the Potency read?
A: The Potency was “inactive”.

Q: Which Potency does the source give for `COc1ccc2c(c1)[C@]13CCCCC1C(C2)N(C)CC3` (stereo partly specified) here?
A: Its Potency is “inactive”.

Q: With `Nc1ccc(N=Nc2ccccc2)cc1` as the compound, how does the Potency read?
A: The Potency was “inactive”.

Q: For `CCCCCCCCCC(CC)c1ccc(S(=O)(=O)O)cc1` (stereo unspecified), which Potency is on record?
A: Its Potency is “inactive”.

Q: For `c1cc2ccc3cccc4ccc(c1)c2c34`, which Potency is on record?
A: The Potency was “inactive”.

Q: For `CO/C=C(/C(=O)OC)c1ccccc1Oc1cc(Oc2ccccc2C#N)ncn1`, which Potency is on record?
A: The Potency was 14.1 µM (active).

Q: With `C[C@@]12OC(=O)[C@]1([C@@H](O)[C@@H]1C=CCCC1)NC(=O)[C@H]2CCCl` as the compound, how does the Potency read?
A: The Potency was 0.833 µM (active).

Q: Which Potency does the source give for `CC[C@@H]1[C@@H](C)O[C@@](O)([C@@H](C)[C@H](O)[C@H](C)[C@H]2OC(=O)C=CC=C[C@@H](C)[C@@H]([C@@H](C)[C@@H](O)[C@H](C)[C@@]3(O)C[C@H](O[C@H]4C[C@H](O)[C@H](O)[C@H](C)O4)[C@H](CC)[C@@H](C)O3)OC(=O)C=CC=C[C@@H]2C)C[C@H]1O[C@H]1C[C@H](O)[C@H](O)[C@H](C)O1` here?
A: Its Potency is 1.05 µM (active).

Q: Which Potency does the source give for `CC(C)[C@H]1C(=O)N[C@H](CO)Cc2c[nH]c3cccc(c23)N1C` here?
A: Its Potency is “inactive”.

Q: With `O=[N+]([O-])c1cc([N+](=O)[O-])c2ccccc2c1` as the compound, how does the Potency read?
A: Its Potency is “inactive”.

Q: With `Oc1ccc2c3c1O[C@H]1[C@@H](O)C=C[C@H]4[C@@H](C2)NCC[C@@]341` as the compound, how does the Potency read?
A: Its Potency is “inactive”.

Q: With `N=c1c2c(-c3ccccc3)c(-c3ccccc3)n(Cc3ccccc3)c2ncn1C1CCC(O)CC1` (stereo unspecified) as the compound, how does the Potency read?
A: The Potency was 26.4 µM (active).

Q: For `CCOC(=O)c1c(C(C#N)=CN)c2ccc(Cl)c(Cl)c2n1C`, which Potency is on record?
A: Its Potency is “inactive”.

Q: For `O=S(=O)(CC1CS1)c1ccc(Oc2ccccc2)cc1` (stereo unspecified), which Potency is on record?
A: The Potency was “inactive”.

Q: Which Potency does the source give for `CC1=C(O)C(=O)C=C2C1=CC=C1[C@@]2(C)CC[C@@]2(C)[C@@H]3C[C@](C)(C(=O)O)CC[C@]3(C)CC[C@]12C` here?
A: The Potency was 2.96 µM (active).

Q: Which Potency does the source give for `CN(C)NC(=O)CCC(=O)O` here?
A: Its Potency is “inactive”.

Q: With `O=S(=O)(F)Cc1ccccc1` as the compound, how does the Potency read?
A: The Potency was “inactive”.

Q: For `CS(=O)(=O)c1ccc(C(=O)C2C(=O)CCCC2=O)c([N+](=O)[O-])c1`, which Potency is on record?
A: Its Potency is “inactive”.
